{
  "source": "PubChem BioAssay AID651551",
  "about": "(Sanford-Burnham Center for Chemical Genomics, 2012)",
  "molecular_target": "PEG-3 (UniProt Q6IN02)",
  "experiment": "GAPDH versus PEG-3 reporter suppression – cell-based, luminescence, counter-screen for PEG-3 promoter inhibitor project, SAR follow-up (AID 651551)",
  "conditions": "HeLa PEG-Prom / GAPDH luciferase reporter, 6 or 24 h, run 2, 24 h; at 99 µM (top of the series)",
  "data": [
    {"smiles": "CCCn1nc(C(=O)Nc2nc3ccccc3s2)c2ccccc2c1=O", "values": [
      {"measurement": "inhibition % (higher = more inhibition)", "value": 18.4, "unit": "%"}
    ]},
    {"smiles": "Cc1cc(NC(=O)c2ccccc2C)n(-c2nc3ccccc3[nH]2)n1", "values": [
      {"measurement": "inhibition % (higher = more inhibition)", "value": 11.5, "unit": "%"}
    ]},
    {"smiles": "Cc1nc(NC(=O)c2ccccc2)sc1-c1csc(Nc2ccccc2Cl)n1", "values": [
      {"measurement": "inhibition % (higher = more inhibition)", "value": -54.5, "unit": "%"}
    ]},
    {"smiles": "CCn1nc(C(=O)Nc2nc(-c3ccccn3)cs2)c2ccccc2c1=O", "values": [
      {"measurement": "inhibition % (higher = more inhibition)", "value": 53.3, "unit": "%"}
    ]},
    {"smiles": "Cc1cc(NC(=O)c2ccccc2C(F)(F)F)n(-c2nc3ccccc3[nH]2)n1", "values": [
      {"measurement": "inhibition % (higher = more inhibition)", "value": 91.9, "unit": "%"}
    ]},
    {"smiles": "O=C(Nc1nc(-c2ccccc2)cs1)c1nn(-c2ccccc2)c(=O)c2ccccc12", "values": [
      {"measurement": "inhibition % (higher = more inhibition)", "value": 21.2, "unit": "%"}
    ]},
    {"smiles": "O=C(Nc1nc2ccccc2s1)c1nn(-c2ccccc2)c(=O)c2ccccc12", "values": [
      {"measurement": "inhibition % (higher = more inhibition)", "value": -4.01, "unit": "%"}
    ]},
    {"smiles": "CCCn1nc(C(=O)Nc2nc(-c3ccncc3)cs2)c2ccccc2c1=O", "values": [
      {"measurement": "inhibition % (higher = more inhibition)", "value": 40.8, "unit": "%"}
    ]},
    {"smiles": "Cc1ccc(Cl)cc1Nc1nc(-c2sc(NC(=O)c3ccco3)nc2C)cs1", "values": [
      {"measurement": "inhibition % (higher = more inhibition)", "value": 1.6, "unit": "%"}
    ]},
    {"smiles": "CCCn1nc(C(=O)Nc2nc(-c3ccccn3)cs2)c2ccccc2c1=O", "values": [
      {"measurement": "inhibition % (higher = more inhibition)", "value": 44.6, "unit": "%"}
    ]},
    {"smiles": "COc1ccccc1Nc1nc(-c2sc(NC(=O)c3ccco3)nc2C)cs1", "values": [
      {"measurement": "inhibition % (higher = more inhibition)", "value": 10, "unit": "%"}
    ]},
    {"smiles": "COc1ccc(Cl)cc1Nc1nc(-c2sc(NC(=O)c3ccccc3)nc2C)cs1", "values": [
      {"measurement": "inhibition % (higher = more inhibition)", "value": 76.3, "unit": "%"}
    ]},
    {"smiles": "Cc1nc(NC(=O)c2ccccc2)sc1-c1csc(Nc2cccc(Cl)c2C)n1", "values": [
      {"measurement": "inhibition % (higher = more inhibition)", "value": -15.2, "unit": "%"}
    ]},
    {"smiles": "O=C(Nc1nccs1)c1nn(-c2ccccc2)c(=O)c2ccccc12", "values": [
      {"measurement": "inhibition % (higher = more inhibition)", "value": 49.2, "unit": "%"}
    ]},
    {"smiles": "Cc1cc(NC(=O)c2ccccc2)n(-c2nc3ccccc3[nH]2)n1", "values": [
      {"measurement": "inhibition % (higher = more inhibition)", "value": -13.6, "unit": "%"}
    ]},
    {"smiles": "Cc1nc(NC(=O)c2ccccc2)sc1-c1csc(Nc2ccccc2)n1", "values": [
      {"measurement": "inhibition % (higher = more inhibition)", "value": 63.3, "unit": "%"}
    ]},
    {"smiles": "COc1ccc(-n2nc(C(=O)NCC(=O)Nc3ccc(OC)c(OC)c3)c3ccccc3c2=O)cc1", "values": [
      {"measurement": "inhibition % (higher = more inhibition)", "value": 35.2, "unit": "%"}
    ]}
  ]
}
